# Assay results as given in PubChem BioAssay (Tox21).
# Inconclusive results are not listed. Entries that show only a call come without a potency. Calls of active or inactive are those of the source. Calls follow the shape of the dose curve; as a rule, active = well fitted curve in the direction sought with a large enough effect in the repeat runs; inconclusive = weak or mixed curves; inactive = no such curve, though single readings can be large; an effect the other way counts as inactive or inconclusive.
# Experiment: qHTS assay to identify small molecule agonists of the RXR signaling pathway - cell viability counter screen (AID 1159529); also: nearly all actives have a fitted effect of over 50% in size
# Details: RXR-alpha-bla HEK293T viability, CellTiter-Glo, 16 h; series mostly up to 76.8 µM
# In short: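 Cell viability is measured by CellTiter-Glo luminescence, 30 min at room temperature, in wells already read for beta-lactamase. Engineered HEK 293T cells (RXR-alpha-UAS-bla) are dosed 16 hr at 37 C. Tetraoctyl ammonium bromide serves as positive control.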
row,SMILES,Potency
1,O=C(CCC1CCN(Cc2ccccc2)CC1)c1ccc2c(c1)NCCCC2,inactive
2,CCCCCCCCCCOS(=O)(=O)O,inactive
3,CC(CCc1ccc2c(c1)OCO2)NN (stereo not drawn),inactive
4,CCOC(=O)OCC,inactive
5,COc1ccc([C@@H]2Sc3ccccc3NC(=O)[C@@H]2O)cc1,inactive
6,CC(C)C(=O)O,inactive

# Experiment: qHTS assay to identify small molecule antagonists of the retinoid acid receptor (RAR) signaling pathway - cell viability counter screen (AID 1159551); also: nearly all actives have a fitted effect of over 35% in size
# Details: C3RL4 cells viability, ATP luminescence (CellTiter-Glo), 6 h; series mostly up to 92.4 µM
# In short: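 In this counter screen, the RARE-luciferase line C3RL4 was exposed for 6 h at 37 C and 5% CO2 to compounds with retinol at 1 uM final. Cellular ATP, read by luminescence, served as the viability measure.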
row,SMILES,Potency
1,COC(=O)Nc1nc2ccc(C(=O)c3cccs3)cc2[nH]1,inactive
2,CCc1c2c(nc3ccc(OC(=O)N4CCC(N5CCCCC5)CC4)cc13)-c1cc3c(c(=O)n1C2)COC(=O)[C@]3(O)CC,inactive
3,C1COCO1,inactive
4,CN(C)CCOC1=Cc2ccccc2Sc2ccc(Cl)cc21,inactive
5,CCOC(=O)CC(=O)C(=O)OCC,inactive
6,Cc1ccc(Nc2nccc(N(C)c3ccc4c(C)n(C)nc4c3)n2)cc1S(N)(=O)=O,inactive
7,O=C(N[C@@H](c1ccccc1)[C@@H]1CCCCN1)c1cccc(C(F)(F)F)c1Cl,inactive
8,CC(C)CCCCCCOC(=O)CCCCC(=O)OCCCCCCC(C)C,inactive
9,CCNC(=O)N1CCN(CCCC(c2ccc(F)cc2)c2ccc(F)cc2)CC1,inactive
10,C[C@]12CCC(=O)C=C1C=C[C@@H]1[C@@H]2CC[C@@]2(C)[C@H]1CC[C@@]21CCC(=O)O1,inactive
11,CCc1cccc(N(C)C(N)=Nc2cccc3ccccc23)c1,inactive
12,CCCCC(=O)O[C@]1(C(=O)CO)CC[C@H]2[C@@H]3CCC4=CC(=O)CC[C@]4(C)[C@H]3[C@@H](O)C[C@@]21C,inactive
13,CCC1(C)CC(=O)NC1=O (stereo not drawn),inactive
14,CCCCCC=CCC=CCCCCCCCC(=O)OCC,inactive
15,CC(=O)[C@H]1CC[C@H]2[C@@H]3C=CC4=CC(=O)CC[C@@]4(C)[C@@H]3CC[C@]12C,inactive
16,O=C1NCCN1,inactive
17,C=CCNc1nc(NCC=C)nc(N2CCN(C(c3ccc(F)cc3)c3ccc(F)cc3)CC2)n1,inactive
18,COC(=O)CC(=O)C(C)(C)C,inactive
19,C=CCOC(=O)/C=C\C(=O)OCC=C,inactive

row,SMILES,Potency
1,CCC(C(=O)OCCN(CC)CC)c1ccccc1 (stereo not drawn),inactive
2,CN(C(=O)C(Cl)Cl)c1ccc(OC(=O)c2ccco2)cc1,inactive
3,CCOC(=O)c1ccccc1C,inactive
4,C[N+](C)(C)CCOC(N)=O,inactive
5,CO/N=C1\CN(c2nc3c(cc2F)c(=O)c(C(=O)O)cn3C2CC2)CC1CN (stereo not drawn),inactive
6,CN1C(=O)CC(C)(c2ccccc2)C1=O (stereo not drawn),inactive
7,NC(=O)Cn1c(=O)cc(CCN2CCN(c3nccc4sccc34)CC2)c2ccc(F)cc21,inactive
8,CC(=O)[C@H]1CC[C@H]2[C@@H]3C[C@H](C)C4=CC(=O)CC[C@]4(C)[C@H]3[C@@H](O)C[C@]12C,inactive
9,COc1cc2c(cc1OC)-c1cc(=Nc3c(C)cc(C)cc3C)n(C)c(=O)n1CC2,inactive
10,O=C(CCC1CCN(Cc2ccccc2)CC1)c1ccc2c(c1)NCCCC2,inactive
11,Cc1occc1C(=O)Nc1ccc(C(=O)N2CCC(F)(F)/C(=C\C(=O)N3CCC(N4CCCCC4)CC3)c3ccccc32)cc1,inactive
12,CCCCCCCCCCOS(=O)(=O)O,inactive
13,CC(CCc1ccc2c(c1)OCO2)NN (stereo not drawn),inactive
14,CCOC(=O)OCC,inactive
15,Cc1cnc(C)c(C)n1,inactive
16,COc1ccc([C@@H]2Sc3ccccc3NC(=O)[C@@H]2O)cc1,inactive
17,CC(C)C(=O)O,inactive
18,CCOC(=O)/C=C/C(=O)O,inactive
